Among all 310,000 compounds or so, about 14,000 (4.5%) showed an effect of 50% or more. The effect is printed as a negative number. The entries come from a sample that favours strong results as a whole.
Molecular target: human ether-à-go-go-related gene (hERG) potassium channel (human, UniProt Q12809)
Assay: primary screen, population patch clamp on CHO cells stably expressing hERG; higher = less effect of the substance
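Note: peak tail current of the secondary pulse compared with the same well before compound.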

Chain of human ether-à-go-go-related gene (hERG) potassium channel (Q12809 whole entry, looked up): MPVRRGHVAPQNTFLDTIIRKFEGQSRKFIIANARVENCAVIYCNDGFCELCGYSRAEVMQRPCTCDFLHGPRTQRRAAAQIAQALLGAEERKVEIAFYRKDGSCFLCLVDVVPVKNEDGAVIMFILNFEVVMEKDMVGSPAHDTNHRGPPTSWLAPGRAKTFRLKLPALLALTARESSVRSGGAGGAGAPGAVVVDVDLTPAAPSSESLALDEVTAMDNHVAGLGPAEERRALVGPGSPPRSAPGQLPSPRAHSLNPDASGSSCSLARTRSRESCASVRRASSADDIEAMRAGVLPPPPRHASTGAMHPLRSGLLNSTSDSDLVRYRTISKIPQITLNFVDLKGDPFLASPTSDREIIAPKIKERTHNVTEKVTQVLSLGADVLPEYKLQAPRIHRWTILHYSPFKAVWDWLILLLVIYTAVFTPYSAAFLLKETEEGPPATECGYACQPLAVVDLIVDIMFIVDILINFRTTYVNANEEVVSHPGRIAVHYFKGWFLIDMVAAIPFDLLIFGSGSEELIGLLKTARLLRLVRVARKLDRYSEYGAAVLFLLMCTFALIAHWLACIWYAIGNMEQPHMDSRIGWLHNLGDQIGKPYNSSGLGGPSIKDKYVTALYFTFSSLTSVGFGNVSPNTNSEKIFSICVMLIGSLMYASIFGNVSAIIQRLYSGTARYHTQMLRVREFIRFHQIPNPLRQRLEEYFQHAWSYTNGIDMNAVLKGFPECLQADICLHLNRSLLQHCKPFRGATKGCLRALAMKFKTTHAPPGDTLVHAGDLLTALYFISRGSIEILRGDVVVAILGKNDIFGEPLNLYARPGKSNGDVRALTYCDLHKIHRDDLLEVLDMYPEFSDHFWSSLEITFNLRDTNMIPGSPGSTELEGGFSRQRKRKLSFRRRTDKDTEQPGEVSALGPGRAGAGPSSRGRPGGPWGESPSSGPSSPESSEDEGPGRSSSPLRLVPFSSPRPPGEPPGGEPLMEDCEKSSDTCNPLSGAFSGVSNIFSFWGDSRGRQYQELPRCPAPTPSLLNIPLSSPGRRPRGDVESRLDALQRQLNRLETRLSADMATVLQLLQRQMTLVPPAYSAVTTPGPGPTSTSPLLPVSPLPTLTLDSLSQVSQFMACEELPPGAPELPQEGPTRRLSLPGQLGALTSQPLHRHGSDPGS

SMILES	hERG current change (%, negative = inhibition) at 10uM [%]
O=C(NCCN1CCN(Cc2ccccc2Cl)CC1)Nc1ccccc1	-47.5
CN1CCN(c2ccc(NC(=S)NC(=O)/C=C/c3ccco3)cc2)CC1	-7.96
CCCCN(C)CC(O)Cn1cc(/C=C/C(=O)c2cccs2)c2ccccc21 (stereo not shown)	-33.7
CC(C(=O)Nc1ccccc1-c1ccccc1)N1CCN(S(=O)(=O)c2ccccc2)CC1 (stereo not shown)	-14.3
CC1(C)CC(NC(=O)COc2cc3oc(=O)c4c(c3cc2Cl)CCC4)CC(C)(C)N1	11.2
COc1ccc(-c2csc(NC(=O)CSCC(=O)Nc3cc(C)on3)n2)cc1OC	1.07
CCCNS(=O)(=O)c1ccc(CCC(=O)N2CCN(CC)CC2)cc1	-1.72
CC(=O)n1cc([C@@H]2C=C(C(=O)NCc3ccccc3)O[C@H](OCCCCO)C2)c2ccccc21	-78.3
Cc1cc(=O)oc2cc(OCC(=O)N3CCN(Cc4ccc5c(c4)OCO5)CC3)ccc12	-42.9
O=C1N(CN2C(=O)C3(OCCO3)c3ccccc32)c2ccccc2C12OCCO2	17.1
CCC(C)(C)NC(=O)C(c1ccc(OC)cc1)N(CCOC)C(=O)CCC(=O)Nc1nccs1 (stereo not shown)	0.428
Cc1ccc(-c2[nH]ncc2C(=O)c2ccc(Br)cc2)c(O)c1	-9.43
CCOc1ccnc(OCC)c1Br	28.3
CC(C)[C@H](NC(=O)c1cccc(S(=O)(=O)N2CCCC2)c1)c1nc2ccccc2[nH]1	9.05
CCN(CCn1cccn1)C(=O)c1cc(COc2ccc(F)c(F)c2)on1	-96
Nc1nc(-c2ccccc2)nc2sc3c(c12)CCCC3	11.7
CN(C(=O)c1cc2c(s1)-c1ccccc1S(=O)(=O)C2)c1ccccc1F	-3.69
Cc1ccccc1C(=O)N1CCN(c2ccc(NC(=O)c3cccs3)cc2)CC1	4.97
COc1ccc(N(C(=O)c2ccc(F)cc2)C2=CC3CCC(C2)N3C)cc1.Cl (stereo not shown)	-71.5
c1ccc(CN2CCN(Cc3c[nH]c4ccccc34)CC2)cc1	-30.2
COc1ccc(Cl)cc1NC(=O)CN1CCN(C(=O)N2CCOCC2)CC1	-38.8
COc1ccc(NC(=O)c2ccc(COc3ccccc3)o2)c(OC)c1	-7.06

SMILES	hERG current change (%, negative = inhibition) at 10uM [%]
CCOC(=O)Nc1ccc(S(=O)(=O)Nc2cc(C)on2)cc1	6.84
CN1C(C(=O)N2CCc3ccccc3C2)=CC(c2ccc(F)cc2)=NS1(=O)=O	-3.37
N#Cc1c(N)sc2c1CCN(CCc1ccccc1)C2	-50.5
O=C(NCC(c1cccnc1)N1CCN(c2ccc(F)cc2)CC1)c1ccccc1 (stereo not shown)	-40.2
Cc1cc(S(=O)(=O)NC(C)C)ccc1OCC(=O)N1CCN(Cc2ccc3c(c2)OCO3)CC1	-27.6
CCSC(=O)NC12CC3CC(CC(C3)C1)C2	6.27
CC(C)(C)OC(=O)N1CCC(CC2CC(c3ccc(Cl)cc3)=NO2)(C(=O)NCC2CCCCC2)CC1 (stereo not shown)	-19.5
COc1ccc(NC(=O)CCCN2C(=O)C(c3ccccc3)Oc3cccnc32)cc1OC (stereo not shown)	1.23
COc1ccc(C(C)=O)cc1COC(=O)c1ccc(C)c(S(=O)(=O)N2CCOCC2)c1	-19.8
COc1ccc(S(=O)(=O)N2CCOCC2)cc1C(=O)N(C)CCOc1ccc(Cl)cc1	-79.8
O=C(c1cccc(S(=O)(=O)Nc2ccc(F)cc2)c1)N1CCCC1	-3.1
CC(CCN1CCN(c2ccc(F)cc2)CC1)c1ccccc1 (stereo not shown)	-64.3
COCC(C)N1CCC(n2nccc2NC(=O)c2ccccc2Cl)CC1 (stereo not shown)	-47.9
Cc1cccc(OCC(O)Cn2c(N3CCCCC3)nc3c2c(=O)[nH]c(=O)n3C)c1 (stereo not shown)	13
COc1ccc(S(=O)(=O)NCC2CCCN(Cc3ccc(C)o3)C2)cc1 (stereo not shown)	-25.5
O=C(O)C(=O)O.O=C(c1ccccc1)N1CCN(C2CCCCC2)CC1	-31.9
Cc1cc(N2CCN(c3ccccc3Cl)CC2)n2cc(-c3ccccc3)nc2n1	-53.9
CC(Nc1nc(N2CCNCC2)nc2ccccc12)c1ccccc1 (stereo not shown)	-66.2
COCCCn1c(SCC(=O)Nc2ccc(C(=O)OC)cc2)nc2ccccc2c1=O	-25.6
COc1ccc(CN2CCOCCOCCOCCOCC2)cc1	-36
CC(OC(=O)c1ccc2c(c1)C(=O)N(Cc1ccncc1)C2=O)C(=O)Nc1cccc(Cl)c1Cl (stereo not shown)	-11.1
Cc1oc(-c2ccc(Cl)cc2)nc1CN1CCCC(C(=O)NCCCN2CCOCC2)C1 (stereo not shown)	-19.4

SMILES	hERG current change (%, negative = inhibition) at 10uM [%]
CCN(CC)S(=O)(=O)c1cccc(-c2nnc(SCCCC(=O)c3ccccc3)o2)c1	-23.8
CCCN(CC(=O)Nc1ccccc1OC)C(=O)c1cc(-c2cccs2)nn1-c1ccccc1	-9.02
COc1ccc(C(=O)Nc2ccc(-c3cn4ccsc4n3)cc2)cc1S(=O)(=O)N1CCOCC1	-9.6
Cl.N#Cc1cccc(C(c2nnnn2Cc2ccccc2)N2CCCC2)c1 (stereo not shown)	-22.7
COC(=O)c1ccccc1NC(=O)c1nc2nc(C)cc(C(F)F)n2n1	-5.65
C=C1c2cc(CC)ccc2NC(=O)N1c1ccc(C)cc1	8.71
CCN1CCN(CC(=O)c2ccc(C)cc2)CC1	8.76
COc1ccc(N2CCN(CC(O)COc3ccc(C)cc3C)CC2)cc1.Cl (stereo not shown)	-67.8
CC(C)(C)C(=O)N1CCN(c2ccc([N+](=O)[O-])cc2-n2cccc2)CC1	-26.3
COc1ccc(-n2c(NCCN(C)C)nc3sc4c(c3c2=O)CCCCC4)cc1	-72.7
C=CCn1c(Oc2ccccc2F)nc2c1c(=O)n(C)c(=O)n2C	2.59
COCC(C)n1c(C)cc(C(=O)COC(=O)/C=C/c2cccc(F)c2)c1C (stereo not shown)	-31.6
COc1ccc(NC(=O)C/C(C)=N/NC(=O)CCc2ccccc2)c(OC)c1	4.6
CCOc1cc(CNCCc2ccc(S(N)(=O)=O)cc2)ccc1OCC(=O)NC(C)(C)C.Cl	4.8
O=C(c1ccc(Cl)s1)N1CCCC1	-0.0803
Cc1cc(N2CCOCC2)nc2ccc(NC(=S)N3CCN(Cc4ccccc4)CC3)cc12	-33.6
CCOc1ccc(-c2nc(CSCC(=O)NCCN3CCOCC3)c(C)o2)cc1	11.3
CC(=O)Nc1ccc(NC(=O)c2ccc(N(Cc3ccccc3C)S(C)(=O)=O)cc2)cc1	-7.68
O=C(c1ccc(C(F)(F)F)cc1)c1c[nH]c(C(=O)NCCCn2ccnc2)c1	-70.4
Cc1occc1-c1nc(-c2ccncc2)no1	-10.4
CCOC(=O)C1CCCN(Cc2nc(N)nc(Nc3ccc(Cl)cc3)n2)C1 (stereo not shown)	-79
COc1ccccc1OCCCCCCN1CCN(C)CC1.O=C(O)C(=O)O	-5.83

SMILES	hERG current change (%, negative = inhibition) at 10uM [%]
CN1C(C(=O)NCc2cccc(C(F)(F)F)c2)CC2Cn3c(nc4cc5ccccc5cc43)C21 (stereo not shown)	-63.1
C[C@H](N)C(=O)N1CCC(C(=O)N[C@@H](Cc2ccccc2)C(=O)Nc2ccc(F)cc2)CC1	-5.88
COc1cccc(C(=O)COC(=O)COc2c(C)cc(C)cc2C)c1	1.18
CCC(OCC(O)CN1CCN(CCN2C(=O)c3cccc4cccc(c34)C2=O)CC1)c1ccccc1.Cl (stereo not shown)	-58.4
Cc1c(Cl)cccc1NC(=O)CN1CCC(NC(=O)C2CCCCC2)CC1	-0.0286
COc1ccc(NC(=S)N2CCC(c3nc4ccc(Cl)cc4[nH]3)CC2)c(OC)c1	-42.6
Cc1ccc(S(=O)(=O)/N=C/N(C)C)cc1	0.768
Cn1c(SCC(=O)NCc2ccco2)nc2ccccc2c1=O	-23.6
O=C(Cn1nc(-c2ccccc2)ccc1=O)Nc1ccc(N2CCN(C(=O)c3cccs3)CC2)cc1	-18.5
O=C(Nc1cccc(C(=O)O)c1)/C(=C\c1ccc2c(c1)OCO2)NC(=O)c1ccccc1Cl	3.5
CS(=O)(=O)N(CC(=O)Nc1ccc(S(=O)(=O)N2CCOCC2)cc1)c1cccc(F)c1	-9.72
Cc1ccc(NC(=O)NCCCN2CCOCC2)cc1	4.63
O=[N+]([O-])c1cccc(-c2ccc(C(=S)N3CCN(c4ccc(F)cc4)CC3)o2)c1	2.61
Fc1ccc(C2c3cccn3CCN2C(=S)Nc2cccc(F)c2)cc1 (stereo not shown)	6.02
COc1ccc(CN2CCN(Cc3cccc(OC)c3)C(CCO)C2)cc1 (stereo not shown)	-45.8
CN(CCOc1ccc(Cl)cc1)CC(=O)Nc1ccc(OC(F)(F)F)cc1	8.27
CCOCCn1cnc2sc(C(=O)NCC(=O)OCC)c(C)c2c1=O	-3.75
O=C(/C=C\c1cccs1)N1CCN(Cc2ccc3c(c2)OCO3)CC1	-57.8
CC(=O)NCCc1nc2cc(NS(=O)(=O)c3ccc(Cl)cc3)ccc2n1C	10.4
CCN(C(=O)CN1C(=O)NC(c2ccccc2)(c2ccc(C)c(C)c2)C1=O)C1CCCCC1 (stereo not shown)	-33.3
O=C(O)C(=O)O.O=[N+]([O-])c1ccc(S(=O)(=O)N2CCN(Cc3c[nH]c4ccccc34)CC2)cc1	-54.5
Cc1nnc(-c2ccc(N3CCCCCC3)c([N+](=O)[O-])c2)o1	-4.52
